# Experimental data taken from PubChem BioAssay AID2283125 (EPA ToxCast).
# Inconclusive results are not listed. The source made the active and inactive calls. The calls were made as follows: active = hit-call score of the fitted dose curve at least 0.9, where 1 is the maximum; inconclusive = response in the unintended direction; inactive = score below 0.9.
# Target: Tyrosine-protein kinase ABL1 (Homo sapiens) (UniProt P00519)
# Experiment: NVS_ENZ_hAbl: NovaScreen (NVS) Enzymatic Assay for human ABL proto-oncogene 1, non-receptor tyrosine kinase
# Method: NVS_ENZ_hAbl is a biochemical, single-readout assay that uses extracted gene-proteins in a cell-free assay. Measurements were taken 1 hour after chemical dosing in a 96-well plate.NVS_ENZ_hAbl is one of one assay component(s) measured or calculated from the NVS_ENZ_hAbl assay. It is designed to make measurements of enzyme activity, a form of enzyme reporter, as detected with fluorescence intensity signals by Fluorescence and electrophoretic mobility shift technology.Data from the assay component NVS_ENZ_hAbl was analyzed into 1 assay endpoint. This assay endpoint, NVS_ENZ_hAbl, was analyzed in the positive analysis fitting direction relative to DMSO as the negative control and baseline of activity. Using a type of enzyme reporter, loss-of-signal activity can be used to understand changes in the enzymatic activity as they relate to the gene ABL1. Furthermore, this assay endpoint can be referred to as a primary readout, because this assay has produced multiple assay endpoints where this one serves a enzymatic activity function. To generalize the intended target to other relatable targets, this assay endpoint is annotated to the kinase intended target family, where the subfamily is non-receptor tyrosine kinase.
# Binding assays used specific radioligands (tritiated, iodinated) with non-radioactive competitive displacement ligands in agonist or antagonist protocols (as indicated) and various reference compounds and inhibitors to titrate specific binding to receptors and transporters. Most enzyme assays (CYPs, kinases, phosphatases, proteases, HDACs) used recombinant protein and specific substrates (fluorescence mostly, some colorimetric and radioactive) and inhibitors, followed by a biochemical separation of substrate and product. All assays for the biochemical HTS were initially run in duplicate at a single concentration (10 uM for CYP450 assays and 25 uM for all others). Assay-chemical combinations meeting a pre-defined threshold (e.g., 30% inhibition and other criteria defined below) were then run in singleton concentration-response format with maximum concentration of 20 uM for CYPs and 50 uM for all others. Each assay was run with positive and negative controls, and concurrent controls on every plate. The follow-up (secondary) screen tested active chemical-pairs in concentration series, as well as a few additional assays not tested in the primary screen, some selected negative inactives, and several cases re-run in the concentration series for confirmatory purposes.
# Tyrosine-protein kinase ABL1 (Homo sapiens), sequence (P00519 whole entry, looked up): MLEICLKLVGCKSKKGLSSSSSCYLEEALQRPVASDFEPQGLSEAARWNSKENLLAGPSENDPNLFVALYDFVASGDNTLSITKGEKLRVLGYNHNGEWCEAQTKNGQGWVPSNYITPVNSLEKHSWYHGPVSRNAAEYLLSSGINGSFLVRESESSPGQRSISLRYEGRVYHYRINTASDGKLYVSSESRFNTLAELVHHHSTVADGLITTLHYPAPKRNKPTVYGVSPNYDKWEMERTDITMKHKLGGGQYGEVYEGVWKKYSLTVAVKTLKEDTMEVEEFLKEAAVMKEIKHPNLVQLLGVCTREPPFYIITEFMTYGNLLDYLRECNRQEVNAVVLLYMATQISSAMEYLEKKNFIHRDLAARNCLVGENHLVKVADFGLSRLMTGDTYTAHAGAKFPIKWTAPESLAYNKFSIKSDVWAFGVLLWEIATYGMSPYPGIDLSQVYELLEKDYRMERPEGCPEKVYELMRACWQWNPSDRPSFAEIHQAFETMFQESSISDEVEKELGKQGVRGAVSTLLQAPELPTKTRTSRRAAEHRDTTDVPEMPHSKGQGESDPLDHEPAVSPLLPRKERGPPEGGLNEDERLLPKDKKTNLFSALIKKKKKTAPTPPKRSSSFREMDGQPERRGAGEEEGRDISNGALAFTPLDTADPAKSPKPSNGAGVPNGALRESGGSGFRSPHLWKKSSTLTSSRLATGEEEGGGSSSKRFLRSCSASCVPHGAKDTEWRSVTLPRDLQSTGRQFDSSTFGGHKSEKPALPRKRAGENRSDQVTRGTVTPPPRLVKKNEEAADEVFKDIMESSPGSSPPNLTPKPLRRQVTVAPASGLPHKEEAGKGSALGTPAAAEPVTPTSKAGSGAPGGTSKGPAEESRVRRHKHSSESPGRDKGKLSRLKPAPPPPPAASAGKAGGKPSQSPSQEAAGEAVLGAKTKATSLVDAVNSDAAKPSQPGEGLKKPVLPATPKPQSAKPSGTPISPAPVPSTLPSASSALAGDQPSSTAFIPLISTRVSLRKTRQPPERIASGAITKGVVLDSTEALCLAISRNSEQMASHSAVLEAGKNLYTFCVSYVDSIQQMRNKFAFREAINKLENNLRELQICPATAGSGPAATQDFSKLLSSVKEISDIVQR
row,Structure (SMILES),outcome
1,O=C(O)C(F)(F)C(F)(F)C(F)(F)C(F)(F)C(F)(F)C(F)(F)C(F)(F)F,inactive
2,O=C(Nc1ccccc1)Nc1cnns1,inactive
3,CCCC(=NOCC)C1=C(O)CC(CC(C)SCC)CC1=O (stereo not drawn),inactive
4,CCNc1nc(Cl)nc(NCC)n1,inactive
5,O=C(Nc1ccccc1)Nc1ccnc(Cl)c1,inactive
6,CCCCNC(=O)n1c(NC(=O)OC)nc2ccccc21,inactive
7,O=S(=O)(O)C(F)(F)C(F)(F)C(F)(F)C(F)(F)C(F)(F)C(F)(F)C(F)(F)C(F)(F)F,inactive
8,N#Cc1c(Cl)c(Cl)c(Cl)c(C#N)c1Cl,inactive
